# This is one part of the list. Activity calls are given as the source filed them. Cut-off read from the data, not from the text of the source: active = inhibition mostly above about 35% (no sharp cut-off); inactive = mostly below about 32%.
# Molecular target: Sentrin-specific protease 1 (Homo sapiens) (UniProt Q9P0U3)
# Test: human SENP1 catalytic domain inhibitors, confirmation, biochemical, FRET endpoint, single concentration (AID 651678);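 note: 0% = enzyme with DMSO and 100% = no enzyme control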
# Details: recombinant SENP1, CyPet-SUMO1-YPet FRET cleavage; at 10 µM; hits give high values
# Sentrin-specific protease 1 (Homo sapiens), sequence (Q9P0U3 419-644 limits assumed): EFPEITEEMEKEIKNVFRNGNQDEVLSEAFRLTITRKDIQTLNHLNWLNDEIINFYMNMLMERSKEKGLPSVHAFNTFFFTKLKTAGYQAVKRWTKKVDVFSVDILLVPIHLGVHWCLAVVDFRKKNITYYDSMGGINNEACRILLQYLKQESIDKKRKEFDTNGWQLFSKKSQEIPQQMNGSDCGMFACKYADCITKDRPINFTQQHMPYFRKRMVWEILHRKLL
structure (smiles),measurement,value
COc1ccccc1N=Nc1c(O)[nH]c(=S)[nH]c1=O,inhibition,52% (active)
